# Measurements taken from ChEMBL document CHEMBL4513216, “Probing the Open Global Health Chemical Diversity Library for Multistage-Active Starting Points for Next-Generation Antimalarials” (ACS Infect Dis, 2020).
# In all, about 69,000 compounds went through this assay and about 8,600 (12%) showed an effect of 50% or more. The list comes from a sample in which strong results are over-represented; it also holds similar structures and randomly drawn compounds.
# System: Plasmodium berghei
# Experiment: Screen against P. berghei liver stage (PbLuc), transformed with Luciferase, at 10uM
# Type: functional, HepG2
# Details: tested at 10 uM
row,Compound,INHIBITION [%]
1,CCOCCCNC(=O)CN(c1ccc(C)c(C)c1)S(C)(=O)=O,18.4
2,O=C1CO[C@@H]2CN(C3CCOCC3)C[C@H]2N1Cc1ccncc1,73.6
3,COc1ccc(N(C(=O)c2ccccn2)C(C)C)cc1F,50.8
4,COCC1COCCC12CCN(C(=O)CCc1ccccc1C)CC2 (stereo not drawn),-30.6
5,O=C1O[C@@H]2CN(C3CCOCC3)C[C@@H]2N1CCCc1ccc(F)cc1,33
6,O=C(c1ncn2c1CNS(=O)(=O)c1ccccc1-2)N1CCCCC1,7.24
7,CCn1cnc(NC(=O)NCC2CCS(=O)(=O)CC2)n1,4.12
8,N#Cc1cc(F)ccc1CN1CCCC1Cn1cccn1 (stereo not drawn),66.7
9,O=C(CCN1CCOC(CNc2cccnn2)C1)NC1CCCCC1 (stereo not drawn),9.64
10,CCc1ccccc1OC1CN(C(=O)CN(C)Cc2cccnc2)C1,-76.5
11,Fc1ccccc1CC1CCN(Cc2cscn2)CC1,82.4
12,O=C(NCCc1ccccn1)[C@@]12CCO[C@@H]1CCN(c1ncccn1)C2,34.6
13,COc1ccc(Oc2ncccc2NC(=O)N2CCOCC2)cc1,55.5
14,CS(=O)(=O)NC1CCN(Cc2coc(-c3ccc(Cl)cc3)n2)CC1,79.5
15,CCc1ccsc1C(=O)NCCn1nc2ccccn2c1=O,14.4
16,Cc1cc(C(=O)N2CCC(CCn3cccn3)CC2)c(C)o1,39.5
17,CCc1nnc(CNC2CCc3nc(C(C)C)nn3C2)o1 (stereo not drawn),-19.4
18,COc1cc(N2CC[C@H]3O[C@@H](C(=O)NC4CCCC4)CC[C@H]32)ncn1,-5.31
19,CN(C(=O)c1cccc(C#N)c1)c1nnc(C2CCOC2)s1 (stereo not drawn),24.45
20,CC(C)NC(=O)Nc1cccc2c1CCN(S(C)(=O)=O)C2,45.7
21,Cc1nn(C)c2ncc(S(=O)(=O)N3CCCC(C)CC3)cc12 (stereo not drawn),45.1
22,CCn1cc(-c2cc(C(F)F)nc3sc(C(N)=O)c(N)c23)c(C)n1,-35.4

row,Compound,INHIBITION [%]
1,COc1ccc2c(c1)OCC(Cc1ccc(CN)cn1)C2 (stereo not drawn),-45.5
2,O=C(CN1CCOCC1)N1CCN(C2CCc3ccc(F)cc32)CC1 (stereo not drawn),54.4
3,Cc1ccc(C(C)NC(=O)CCc2cnn(C)c2)cc1F (stereo not drawn),33
4,Cc1cc(OC(F)F)c(C(=O)N2CCC(CN(C)C)CC2)s1,-9.44
5,Cc1cc(C(=O)N[C@H]2Cc3ccccc3[C@@H]2N)c(=O)[nH]c1C,21.5
6,O=C1COC2(CCN(Cc3cccnc3)CC2)CN1,18.2
7,CSc1ccc(C(C(=O)O)N2CCC(C(=O)N3CCCC3)CC2)cc1 (stereo not drawn),43.9
8,Cn1cc(CN2CCCC3(COCCN(Cc4c[nH]nn4)C3)C2)cn1 (stereo not drawn),-6.23
9,COCCNCc1cc2c(C)cc(C)cc2n2c(=O)n(C)nc12,48.6
10,c1ccc(Cc2nnc(CN3CCCC3Cn3cccn3)o2)cc1 (stereo not drawn),24
11,COc1ccccc1CNc1c(O)c(=O)c1=O,21.7
12,O=C(c1cnccn1)N1CCOC2(CCN(Cc3ccsc3)CC2)C1,13.7
13,COCCNC(=O)N1CCN(c2cc(F)ccc2F)CC1,8.7
14,COc1cc(C(=O)N2CCC(Nc3cccnc3)CC2)ccc1C,-22.1
15,CC(C)N1CCOCC2(CCCN(C(=O)CCc3cccnc3)C2)C1 (stereo not drawn),35.4
16,COc1ccc2[nH]cc(-c3ccnc(NC4CCCC4)n3)c2c1,90.1
17,CCCC1c2cccn2CCN1S(=O)(=O)N1CCOCC1 (stereo not drawn),1.65
18,CN1CCCCC1c1ncc2c(n1)CCN(Cc1ccc(Cl)c(F)c1)C2 (stereo not drawn),58.1
19,O=C(NCCc1ccc(Cl)s1)NCc1nnc2n1CCC2,53.8
20,CC(C)(C)CC(=O)NC(C)(C(N)=O)c1cccc(Cl)c1 (stereo not drawn),74.5
21,Cc1ccc(N2CC[C@]3(O)CCN(CCN4CCCC4=O)C[C@@H]3C2)nn1,-2.25
22,CC(C)CCN1CCc2nc(N3CCOCC3)nc(NC(C)C)c2C1,70.2

row,Compound,INHIBITION [%]
1,CCCn1cc(CN2CCCC2c2cccc(-n3ccnc3)n2)cn1 (stereo not drawn),15.9
2,O=S(=O)(Cc1cc(-c2ccccc2)no1)CC1CCCO1 (stereo not drawn),-73.1
3,CS(=O)(=O)c1ccc(Cl)c(NC(=O)NCCC2=CCCCC2)c1,0.818
4,Cn1ccnc1C1CCN(S(=O)(=O)c2ccc3[nH]c(=O)[nH]c3c2)CC1,62.9
5,COC(=O)c1cccc(S(=O)(=O)NC(=O)COC2CCCC2)c1,15.5
6,Cn1cc(C(=O)N2CCN(Cc3cscn3)CC2)ccc1=O,-8.22
7,CC(C)N1CCC2(CC1)NC(=O)c1cc(Br)ccc1-n1nnnc12,58.2
8,Cc1c(CN2CCc3nc4sccc4c(=O)n3CC2)cnn1C,-12.4
9,CC(NCC(=O)N(C)C1CC1)c1ccc(S(C)(=O)=O)c(F)c1 (stereo not drawn),34.7
10,CC(O)CN1CCC(CNCc2cccc(C(=O)N(C)C)c2)CC1 (stereo not drawn),-38.7
11,CNC(=O)CCc1cc(C)nc(C2CCN(C3CCCCC3)CC2)c1,15.58
12,CC(C)CCc1noc(C[S+]([O-])CC(=O)NCc2ccccc2)n1 (stereo not drawn),55.3
13,Cc1cnc2n(c1=O)C(CC(=O)NCc1cccs1)CS2 (stereo not drawn),6.09
14,Cc1cnn(CC2CCCN2C(=O)c2cc3c(F)cccc3[nH]2)c1 (stereo not drawn),24.6
15,Cc1ncc(CN(C)Cn2nc(-c3ccccc3)oc2=O)s1,3.41
16,NC(=O)CSCC(=O)NC1(c2cccc(Cl)c2)CC1,38.6
17,CC(NC(=O)NCCc1cnn(C)c1)c1ccc(Cl)s1 (stereo not drawn),68
18,COc1ccc(C2=Nn3c(CCCN)nnc3-c3ccccc3C2)cc1,18.4
19,O=S(=O)(NCC(O)c1ccc(C(F)(F)F)cc1)C1CC1 (stereo not drawn),72.2
20,Cc1nc(CN(C)CC2CCCN2c2cccnn2)oc1C (stereo not drawn),-27.8
21,Cc1nc(N)sc1C(=O)N[C@H]1CN(CCO)C[C@@H]1C1CC1,12
22,Cc1noc(CNC(=O)C2CSCCC(=O)N2)n1 (stereo not drawn),61.6

row,Compound,INHIBITION [%]
1,CS(=O)(=O)N1CC[C@H]2C[C@@H](C(=O)N3CCOCC3)O[C@@H]2C1,25.4
2,CSCCC(Nc1nc(C)cc(C)n1)C(=O)NC1CC1 (stereo not drawn),-15.4
3,Cc1nc(CN(Cc2ccncc2)C2CCN(C)CC2)cs1,8.46
4,Cc1nc(CN2C(=O)CC[C@@H]3[C@H]2CCN3C2CCOCC2)cs1,50
5,OC[C@@H]1CCCN1c1nccc(-c2c[nH]nc2-c2ccncc2)n1,-15.2
6,COc1ccc(C(=O)C2CCCN(c3cc(C#N)ccn3)C2)cc1OC (stereo not drawn),42.1
7,CCN(Cc1c(C)nn(CC)c1C)S(=O)(=O)c1cnn(C)c1C,38.3
8,O=C(NCCc1coc(-c2ccc(F)cc2)n1)NC1CC1,0.914
9,Cc1nn(C)c(C)c1CN(C)C(=O)c1cc(C(F)(F)F)n(C)n1,42.45
10,CC(C)CCNC(=O)C1CCN(c2ccc3nnc(C(C)C)n3n2)CC1,21
11,Cc1nc(CO[C@@H]2CN(Cc3nccs3)[C@@H]3COC[C@@H]32)cs1,-56.3
12,CN(C)[C@H]1CCN(c2nc(C(C)(C)C)nc3c2cnn3C)C1,9.35
13,CCC(CC)NCC(c1ccccn1)N1CCOCC1 (stereo not drawn),65.6
14,CCn1c(C)cc(C(=O)N2C[C@@H](C(=O)O)[C@H](c3ccccc3C)C2)c1C,0.33
15,Cc1cc(N2CCC(c3ncc[nH]3)CC2)c2ccccc2n1,41.6
16,COC(=O)c1cc(C(=O)N2CCCCC2C)n(-c2ccccc2)n1 (stereo not drawn),13.4
17,O=C(c1cnccn1)N1CCN(Cc2cscn2)CC1,25.85
18,CO[C@H]1CCN(Cc2nccs2)C[C@@H]1Cc1ccccc1,69.5
19,CC(=O)N1CCC(NC(=O)N2CCN(c3cnccn3)CC2)CC1,48.2
20,COCC(=O)N1CCC2(COCc3cnc(-c4ccccc4)nc32)C1 (stereo not drawn),-22.4
21,O=C(O)CCc1ccc(S(=O)(=O)Nc2cnn(CC3CC3)c2)cc1,5.51
22,CN(C)c1ncc(-c2cc(C(=O)NC(C)(C)CO)n(CC3CC3)c2)cn1,-21.1

row,Compound,INHIBITION [%]
1,COc1cccc(-c2nc3c([nH]2)CC(C)(C)CNC3=O)c1OC,30.7
2,Cc1ccc(-c2nc(CC(=O)N3CCN(c4cnccn4)CC3)cs2)o1,-11.4
3,Cc1sc(N)nc1-c1ccc(Cl)cc1,-7.77
4,c1cn(-c2ccc(CN3CCOC(Cn4cncn4)C3)cc2)cn1 (stereo not drawn),27.6
5,CCc1cnc(N)nc1N[C@@H](C)c1ncccc1C,3.96
6,CCc1nn2c(=N)c(C#N)n[nH]c2c1-c1ccc(OC)cc1,22.9
7,CN(C)C(=O)CO[C@H]1CN(Cc2nccs2)[C@@H]2COC[C@H]12,0.71
8,CN(CC(=O)N1CCCC1c1cnn(C)c1)Cc1ccccc1 (stereo not drawn),-25.8
9,NC(=O)C1CCN(C(=O)c2ccn(-c3cccc(Cl)c3)n2)C1 (stereo not drawn),-1.14
10,CCCS(=O)(=O)N1C[C@@H]2C[C@H](C(=O)N3CCCC3)[C@H](C1)O2,35.8
11,COc1cc(C(=O)NS(=O)(=O)c2cccc(C#N)c2)cc(Cl)c1OC,-5.25
12,CC1c2ncc(CN3CCN(C)CC3)n2CCN1CC1CC1 (stereo not drawn),-10.4
13,CCN(CC)S(=O)(=O)N1CCCC1c1nnc2n1CCCCC2 (stereo not drawn),20.9
14,Cn1cc(CN2Cc3cn(C)nc3C(COCC3CC3)C2)cn1 (stereo not drawn),34.6
15,CC(C)N1CCC(Cc2cc(-c3cccc(C(=O)O)c3)ncn2)CC1,23.4
16,CCCc1noc(CN(C)Cc2ccc3c(c2)OCO3)n1,19.3
17,O=C(NC1CC1)c1cc(NC(=O)N2CCOCC2)ccc1Cl,68.3
18,Clc1ccc(OCCc2cc(C3CCN(c4ncccn4)C3)n[nH]2)cc1 (stereo not drawn),36.22
19,COc1cccc(CC(=O)N2Cc3nccn3CC(CN(C)C)C2)c1 (stereo not drawn),40.8
20,CC(C)C(=O)NC1CCCN(C(=O)c2ccccc2O)C1 (stereo not drawn),8.64
